# Experimental data as given in PubChem BioAssay AID485344 (National Center for Advancing Translational Sciences (NCATS), 2010).
# Screen size: about 340,000 compounds; about 6,900 (2%) were called active. Cut-off read from the data, not from the text of the source: active = inhibition above about 30%; inactive = below that, where a call was filed. This excerpt belongs to a sample that is enriched for actives.
# Target: D(2) dopamine receptor (Homo sapiens) (UniProt P14416)
# Experiment: HTS Assay for Allosteric Antagonists of the Human D2 Dopamine Receptor: Primary Screen for Antagonists; note: 0% is about no effect
# Conditions: HEK293 TREx D2 cells, calcium flux, dopamine EC80; at 10 µM; stronger effect = higher value
# In short: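 Tetracycline-induced HEK293 TREx cells expressing D2 receptor forced-coupled to calcium signalling, loaded with no-wash calcium dye. Compounds added and calcium flux read 180 s, then dopamine added at EC80 and read a further 180 s.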
# Sequence of D(2) dopamine receptor (Homo sapiens) (P14416 whole entry, looked up): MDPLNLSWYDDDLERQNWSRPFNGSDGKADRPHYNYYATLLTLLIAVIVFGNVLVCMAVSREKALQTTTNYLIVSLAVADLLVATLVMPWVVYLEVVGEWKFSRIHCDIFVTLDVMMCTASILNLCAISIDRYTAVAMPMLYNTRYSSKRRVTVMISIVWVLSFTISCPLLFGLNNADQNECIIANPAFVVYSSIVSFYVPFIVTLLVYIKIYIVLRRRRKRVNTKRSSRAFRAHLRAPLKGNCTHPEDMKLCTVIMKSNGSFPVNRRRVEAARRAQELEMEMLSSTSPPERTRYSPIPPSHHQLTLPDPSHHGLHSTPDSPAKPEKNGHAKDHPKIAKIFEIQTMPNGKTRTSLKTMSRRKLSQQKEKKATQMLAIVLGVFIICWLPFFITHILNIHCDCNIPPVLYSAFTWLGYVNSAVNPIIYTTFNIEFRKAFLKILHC
row,SMILES,inhibition
1,CN(Cc1ccccc1Cl)C(=O)C1CCC(=O)N(CCc2cccc(F)c2)C1 (stereo not given),-0.289% (inactive)
2,CCN(CC)CCn1c2c(c(SCC(=O)Nc3ccc(C(C)C)cc3)nc1=O)CCC2,14.2% (inactive)
3,CCOC(=O)[C@H]1[C@H]2COc3ccc(C)cc3[C@@H]2N2C(=O)CN(Cc3ccc(F)cc3)C(=O)[C@@]12C,-3.67% (inactive)
4,COc1ccc(Cn2c(=S)[nH]c3cc(C(=O)N4CCCCC4)ccc3c2=O)cc1,-3.83% (inactive)
5,CCCn1nc(C(=O)NNC(=O)CSCC(=O)Nc2cc(C)on2)c2ccccc2c1=O,5.99% (inactive)
6,O=C(c1ccc(=O)[nH]c1)N(Cc1ccco1)C1(C(=O)NC2CCCCC2)CCCCC1,37.6% (active)
7,O=C(c1c(F)cccc1F)N1CCN(S(=O)(=O)c2ccc3c(c2)OCCO3)CC1,8.79% (inactive)
8,CCOC(=O)N1CCN(C(=O)c2cc3c(-c4ccc(Cl)cc4)nn(C)c3s2)CC1,5.45% (inactive)
9,O=C(O)Cc1sc(-c2ccc(C(=O)O)cc2)nc1-c1ccccc1,32.7% (active)
10,O=C(CNS(=O)(=O)c1ccccc1)N1CCN(C(=O)c2ccco2)CC1,-2.75% (inactive)
11,Cc1ccc(CNC(=O)c2cccc3c2C(=O)c2ccc(N4CCC(C)CC4)cc2S3(=O)=O)cc1,-2.45% (inactive)
12,Cc1ccc(C(=O)NNC(=O)c2ccc3c(c2)OCCO3)cc1,20.3% (inactive)
13,CC(C)OP(=O)(OC(C)C)C(Nc1ccccc1)c1cccc([N+](=O)[O-])c1 (stereo not given),4.68% (inactive)
14,O=C(COc1ccc2c(c1)CCC2)N1CCN(c2ccc(F)cc2)CC1,3.48% (inactive)
15,O=C(CCc1ccc(S(=O)(=O)N2CCOCC2)cc1)Nc1ccc2ccccc2c1,-58.3% (inactive)
16,CCCSc1nsc(N)n1,-5.55% (inactive)
17,COc1ccccc1C(CNC(=O)c1ccc(C)c(S(=O)(=O)N2CCCCC2)c1)N(C)C (stereo not given),8.09% (inactive)
18,O=C(N/N=C/c1coc2ccccc2c1=O)c1cc2ccccc2o1,-7.75% (inactive)
19,Cc1sc2nc(CSCC(=O)Nc3c(Cl)cccc3Cl)[nH]c(=O)c2c1C,43.2% (active)
20,c1cnc(N2CCN(c3ccc4ccccc4n3)CC2)nc1,-7.91% (inactive)
21,CC(C)CCN1CCN=C1N(C)C,8.98% (inactive)
22,COc1ccc(C)cc1NC(=O)CSc1nnc2ccc(-c3ccccn3)nn12,24.5% (inactive)
23,COc1cc(CNCc2ccc(OC)c3ccccc23)cc(OC)c1OC,33% (active)
24,CC(=O)Nc1ccc(NC(=O)CSc2nnc(C3CC3)n2-c2ccccc2)cc1,2.45% (inactive)
25,CNS(=O)(=O)c1ccc(C(=O)NCC(=O)NCCc2ccc3c(c2)OCCO3)cc1,-17.4% (inactive)
